± gives the standard deviation.
System: MILI (PIWIL2) piRISC loaded with piRNA #1 (26 nt)
Assay: pre-steady-state target cleavage rate (min^-1); guide: piRNA #1 5'p-UGAGGUAGUAGGUUGUAUAGUAUCCA; MIWI and MILI are mouse PIWI proteins and EfPiwi is from a freshwater sponge; tags in brackets are library labels; higher = faster piRNA-guided slicing of the target
Conditions: auxiliary factor: 500 nM mouse GTSF1
Method in brief: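 In this Cleave-'n-Seq assay, uncleaved targets were sequenced and normalised to depth and to weakly complementary targets. They came from a transcribed, DNA-blocked target RNA library […] mixed with 1 nM active affinity-purified piRISC carrying one synthetic guide, with or without 500 nM GTSF1 partner protein, in HEPES–potassium acetate buffer at 33 °C for 0–8 or 0–960 min. After three trials were pooled and k3 was capped at 0.0001 min^-1, the pre-steady-state cleavage rate was obtained from a burst-and-steady-state fit.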
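Further: 1 nM active piRISC with 0.1 nM target library at 33 °C single turnover.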

Sequence | pre-steady-state target cleavage rate
GGAGACCUAUGUUUACAACCUACUAGCUCA | 0.00692 ± 0.0034
GGAGACCAUACUAUACAAGCUACAACCUCA | 0.212 ± 0.022
GGAGACCUAUGAAUACAACCUACUCACCUCA | 0.004 ± 0.0026
GGAGACCUAUGAUAUGUUGGUACUACGAGA | < 0.0001
GGAGACCUUACUAUCAACCUACUACCUCA | 0.0728 ± 0.0079
GGAGACCUAUGAUUACAACCUACAACCUCA | 0.00538 ± 0.0023
GGAGACCUAUGUAUACAACGUACUACCUGA | 0.00357 ± 0.0021
GGAGACCUAUGAAUACAACCUACUACCCCA | 0.00425 ± 0.0034
GGAGACCUAUGUACACAACCUACUACCUCA | 0.0498 ± 0.0086
GGAGACCUAUGAUAUGUUCCUACUACCUGCA | < 0.0001
GGAGACCAUACUUUACAACCUUCUACCUCA | 0.0105 ± 0.0033
GGAGACCUAACUAUACUACCUACUUCCUCA | 0.0587 ± 0.013
GGAGACCAUACUUUAGAACCUACUACCUCA | 0.134 ± 0.013
GGAGACCUAUCUAUACAACGUUCUACCUCA | 0.00394 ± 0.0033
GGAGACCUAUGAUAUCAACCUACAACCUCA | 0.00288 ± 0.0026
GGAGACCUAUGAUAUGUUCCUCCUACCUCA | < 0.0001
GGAGACCUUACUAUACAACGAACUACCUCA | 0.00385 ± 0.0021
GGAGUCGAUAGUAUACAACCUACUACCUCA | 0.154 ± 0.011
GGAGACCAUACUAUACAACCUACUACCAUCA | 0.168 ± 0.027
GGAGACCUAUGAUAUCCAACCUACUACCUCA | 0.0112 ± 0.0022

Sequence | pre-steady-state target cleavage rate
GGAGACCUAUGAUUACAACCUACUUACCUCA | 0.0057 ± 0.0019
GGAGAGGAUUCUAAACAACCUACUACCUCA | 0.149 ± 0.01
GGAGACCUAUGAUAACAAGCUAGUACCUCA | 0.00508 ± 0.0032
GGAGACCUAUGUAUACAACCUACUAGCACA | 0.00507 ± 0.0028
GGAGACCUAACUAUACAACCUACUACCCUCA | 0.185 ± 0.034
GGAGACCAUACUAAACAACCUACUUCCUCA | 0.068 ± 0.011
GGAGACCUAAGUAUACAACCUACUACCUGA | 0.0424 ± 0.0093
GGAGACCUAACUAUACUACCUUCUACCUCA | 0.00544 ± 0.0042
GGAGACCUAUGUAUACAAGCUAGUACCUCA | 0.0538 ± 0.0098
GGAGUGGAUACUAAACAACCUACUUCCUCA | 0.00431 ± 0.0024
GGAGACCUAUGAUAACAUCCUACUUCCUCA | 0.00421 ± 0.0027
GGAGACCUAUCAUACAACCUACUACCUCA | 0.0591 ± 0.0093
GGAGACCUAUGUAUACAACCUACAACCUGA | 0.0031 ± 0.0024
GGAGACCUUACUUUACAACCUACUAGCUCA | 0.111 ± 0.02
GGAGACCUAUCUAUACAACCUACUUCCUGA | 0.0608 ± 0.018
GGAGACCUAUGAAUACAUCCUACUACCUGA | 0.00353 ± 0.002
GGAGACGAUACUAAACAACCUUCUACCUCA | 0.00978 ± 0.003
GGAGACGAUACUAUACUACCAACUACCUCA | 0.00729 ± 0.0029
GGAGACCUAUGAUAUGAAGCUACUUCCUCA | < 0.0001
GGAGACCUAUGAUUACAUCCAACUACCUCA | 0.00328 ± 0.003

From the supplement of paper PMC10338343
